In experiment [1] the target is Thyrotropin receptor (Homo sapiens) (UniProt P16473). Description: qHTS assay to identify small molecule antagonists of the thyroid stimulating hormone receptor (TSHR) signaling pathway (AID 1259385; calls by dose curve; further: nearly all actives have a fitted effect of over 20% in size). In short, it runs like this: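 Antagonist mode: compound-treated TSHR-expressing HEK293 cells were stimulated with 1.5 ng/mL TSH (final) in presence of Ro20-1724 for 30 min at RT. HTRF cAMP detection after 1 h; each compound tested at 15 concentrations, triplicate.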

Experiment [2] is described as follows: qHTS assay to identify small molecule agonists of the estrogen receptor alpha (ER-alpha) signaling pathway in the presence of an antagonist - cell viability counter screen (AID 1259386).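 Further: series mostly up to about 92 µM; cells exposed to compounds for 22 h at 37 °C before the viability read; nearly all actives have a fitted effect of over 30% in size.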 Summed up: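 Cell viability in VM7Luc4E2 cells (endogenous full-length ER-alpha) measured by CellTiter-Fluor fluorescence in the same wells as the luciferase screen. Cells pre-cultured 5 days in charcoal-stripped serum, then treated 22 h with compounds at 15 concentrations plus 10.0nM ICI-182,780.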
(In general: qHTS replaces the single test concentration by a dilution series.)

For experiment [3], the target named is Progesterone receptor (Homo sapiens) (UniProt P06401). Description: qHTS assay to identify small molecule agonists of the progesterone receptor (PR) signaling pathway (AID 1346784; calls by dose curve; further: nearly all actives have a fitted effect of over 30% in size). In short, it runs like this: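 Agonist qHTS: compounds pinned onto 3,000 PR-UAS-bla HEK 293T cells per well in charcoal-stripped serum medium, 16hr at 37C, then beta-lactamase activity measured by LiveBLAzer FRET fluorescence after 2 hours at room temperature.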

Experiment [4] in a line: qHTS assay to identify small molecule antagonists of the progesterone receptor (PR) signaling pathway - cell viability counter screen (AID 1346798). Further: series mostly up to about 92 µM; nearly all actives have a fitted effect of over 50% in size. Summed up: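 Cytotoxicity read as CellTiter-Glo luminescence (30 min, room temperature) in the same wells as the beta-lactamase readout. HEK293T PR-UAS-bla cells in charcoal-stripped 2% FBS received compound and R5020, then 16 h at 37C, 5% CO2.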

Experiment [5] is described as follows: qHTS assay to identify small molecule agonists of the progesterone receptor (PR) signaling pathway - cell viability counter screen (AID 1346799; calls by dose curve; further: nearly all actives have a fitted effect of over 45% in size). Summed up:
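Cytotoxicity measured by CellTiter-Glo luminescence (30 min, RT) in the same wells as the PR beta-lactamase agonist read. Those HEK293T cells had 16 h compound treatment at 37 C in 2% charcoal-stripped FBS medium.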

Experiment [6] is described as follows: qHTS assay to identify small molecule antagonists of the TGF-beta/Smad signaling pathway - cell viability counter screen (AID 1346824). Further: nearly all actives have a fitted effect of over 50% in size. In short, it runs like this:
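Cytotoxicity counter-screen run in the same wells as the beta-lactamase Smad reporter read: CellTiter-Glo luminescence after 30 min at room temperature. HEK 293T SBE-bla cells had 5 hr compound exposure at 37 C with TGF-beta1 (0.25 ng/mL stock).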

Experiment [7] in a line: qHTS assay to identify small molecule agonists of the TGF-beta/Smad signaling pathway - cell viability counter screen (AID 1346829). Further: top concentration of the series differs between compounds; nearly all actives have a fitted effect of over 45% in size. In short, it runs like this:
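Luminescence from CellTiter-Glo, read after a 30 min room-temperature incubation, gives cell viability of SBE-bla HEK 293T cells treated 5 hr with compounds at 37 C.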

Experiment [8] is described as follows: qHTS assay to identify small molecule agonists of the TGF-beta/Smad signaling pathway (AID 1346859; active means well fitted activation curve with a large enough effect in the signal ratio in the repeat runs, not every such curve was filed as active; the % refers to the signal ratio; further: series mostly up to about 77 µM). Summed up:
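Fluorescence (ex 405 nm; em 460 and 530 nm) was read 2 h after LiveBLAzer FRET substrate at RT. The preceding compound treatment of overnight-plated SBE-bla HEK293T cells lasted 5 h at 37 C.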

Experiment [9] concerns the target Thyrotropin-releasing hormone receptor (Homo sapiens) (UniProt P34981). The experiment in a line: qHTS assay to identify small molecule antagonists of the thyrotropin-releasing hormone receptor (TRHR) signaling pathway (AID 1346877; active means well fitted inhibition curve with a large enough effect in the repeat runs, not every such curve was filed as active; further: series mostly up to about 51 µM). In short, it runs like this:
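TRHR-expressing HEK293 cells loaded with calcium dye for 2 h at 37 C; compounds pre-incubated 5 min at room temperature before TRH challenge at 1 nM final. Intracellular calcium fluorescence read kinetically for 3 min; 15 concentrations in triplicate.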

The target is the same in experiment [10]. The experiment in a line: qHTS assay to identify small molecule agonists of the thyrotropin-releasing hormone receptor (TRHR) signaling pathway (AID 1346891; calls by dose curve; further: series mostly up to about 58 µM). In short, it runs like this:
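Agonist-mode intracellular calcium readout: kinetic fluorescence over 3 min at 1 s intervals after compound addition to TRHR-HEK293 cells (18 h seeded, 2 h dye-loaded at 37 C). Fifteen concentrations, triplicates.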

A short description of experiment [11]: Human pregnane X receptor (PXR) small molecule agonists, qHTS cell viability counter screen (AID 1346977). Further: nearly all actives have a fitted effect of over 50% in size. In short, it runs like this:
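Same-well viability read: CellTiter-Fluor added after 23 hr compound exposure, fluorescence measured 1 hr later. Cells were PXR-Luc HepG2 seeded at 2,000/well in 5% charcoal-stripped FBS medium, rested 5 hr before dosing at 37 C.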

A short description of experiment [12]: Caspase-3/7 induction in HepG2 cells by small molecules, qHTS assay (AID 1346978). Further: nearly all actives have a fitted effect of over 15% in size. Summed up:
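Caspase-3/7 induction was measured by Caspase-Glo 3/7 luminescence (30 min, room temperature) after a 17 hr compound exposure of wild-type HepG2 cells seeded at 2,000 per well and pre-incubated 5 hr.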

Experiment [13] is described as follows: Caspase-3/7 induction in CHO-K1 cells by small molecules, qHTS cell viability counter screen (AID 1346979). Further: nearly all actives have a fitted effect of over 35% in size. Summed up: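 Cytotoxicity counter screen: CellTiter-Fluor added to compound-treated wild-type CHO-K1 cells at 16 h (37C, 5% CO2), fluorescence measured 1 h later; same wells as caspase-3/7 measurement.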
Experiment [14] is described as follows: Caspase-3/7 induction in CHO-K1 cells by small molecules, qHTS assay (AID 1346980). Further: nearly all actives have a fitted effect of over 15% in size. In short, it runs like this: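 Luminescent Caspase-Glo 3/7 read (30min, room temperature) quantified apoptosis induction. Cells were wild-type CHO-K1, treated with compound for 17hr at 37 C and 5% CO2.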
Experiment [15] is described as follows: Caspase-3/7 induction in HepG2 cells by small molecules, qHTS cell viability counter screen (AID 1346981). Further: series mostly up to about 92 µM; nearly all actives have a fitted effect of over 30% in size. Summed up: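 Wild-type HepG2 cells, 2,000/well, settled 5 hr at 37 C, 5% CO2 before compound addition. Viability read by CellTiter-Fluor fluorescence, reagent added after 16 hr compound exposure, then 1 hr at 37C, in the same wells as the caspase read.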

Experiment [16] deals with Nuclear receptor subfamily 1 group I member 2 (Rattus norvegicus) (UniProt Q9R1A7). Description: Rat pregnane X receptor (rPXR) activation by small molecules, qHTS assay (AID 1346983). Further: nearly all actives have a fitted effect of over 20% in size. Particulars: rPXR luciferase reporter cells, One-Glo luminescence, 24 h; max activation: stronger effect = higher value. Summed up: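 Luminescent readout (One-Glo luciferase, 30 min room temperature) followed 24 hr compound treatment at 37 C of rPXR cells plated 2,000 per well and preincubated 5hr; qHTS format with compounds delivered in DMSO.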

The target of experiment [17] is Progesterone receptor (Homo sapiens) (UniProt P06401). Description: qHTS assay to identify small molecule antagonists of the progesterone receptor (PR) signaling pathway (AID 1346795; active means well fitted inhibition curve with a large enough effect in the signal ratio in the repeat runs, not every such curve was filed as active; the % refers to the signal ratio). Summed up:
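Antagonist mode with agonist R5020 at 1 nM final and 16 hr incubation at 37C. Reporter was beta-lactamase driven by UAS in HEK293T (PR-UAS-bla), 2% charcoal-stripped serum; signal from LiveBLAzer FRET substrate, 2 hr at room temperature.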

The target of experiment [18] is Nuclear receptor subfamily 1 group I member 2 (Homo sapiens) (UniProt O75469). The experiment in a line: Human pregnane X receptor (PXR) small molecule agonists, qHTS assay (AID 1346982). Further: nearly all actives have a fitted effect of over 35% in size. Further: potency means the concentration at half of the fitted maximal effect. Summed up: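 PXR-Luc HepG2 reporter cells (CYP3A4-driven luciferase) in 5% charcoal-stripped FBS medium, plated 5 h before compound addition, then treated 24 h at 37C. Luciferase read by ONE-Glo luminescence after 30 min at room temperature.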

For experiment [19] the target is unchanged. Description: CYP3A4 induction through human pregnane X receptor (PXR) by small molecules, qHTS assay (AID 1346984). Further: nearly all actives have a fitted effect of over 40% in size. In short, it runs like this: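 DPX-2 HepG2 cells carrying a PXR response element and CYP3A4-promoter luciferase construct, treated with compounds 24 hr at 37C. Then P450-Glo CYP3A4 Luciferin-IPA substrate (3uM final) for 3 hr at 37C, One-Glo added, luminescence read.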

Unmarked numbers belong to inactive results. Records with an inconclusive call do not appear. Activity calls are given as the source filed them. Unless noted, the call rests on the fitted dose curve; in most records, active means well fitted curve in the direction sought with a large enough effect in the repeat runs; inconclusive means weak or mixed curves; inactive means no such curve, though single readings can be large; an effect the other way counts as inactive or inconclusive.
On the % scale 0 is the no-effect control and ±100 the full control effect.

Chain of Nuclear receptor subfamily 1 group I member 2 (Homo sapiens) (O75469 whole entry, looked up): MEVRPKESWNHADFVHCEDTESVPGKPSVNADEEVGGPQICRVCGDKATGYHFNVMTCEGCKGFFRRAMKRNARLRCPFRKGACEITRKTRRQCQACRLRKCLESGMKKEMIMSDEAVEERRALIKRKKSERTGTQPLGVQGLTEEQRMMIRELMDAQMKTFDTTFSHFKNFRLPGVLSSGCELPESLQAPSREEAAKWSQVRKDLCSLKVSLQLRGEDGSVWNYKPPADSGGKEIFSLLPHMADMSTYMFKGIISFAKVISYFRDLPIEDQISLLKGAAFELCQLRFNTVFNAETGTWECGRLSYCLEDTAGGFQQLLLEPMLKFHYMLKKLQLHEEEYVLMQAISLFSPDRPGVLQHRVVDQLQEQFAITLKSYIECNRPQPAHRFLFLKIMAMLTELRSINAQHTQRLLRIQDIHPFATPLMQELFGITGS
Chain of Thyrotropin-releasing hormone receptor (Homo sapiens) (P34981 whole entry, looked up): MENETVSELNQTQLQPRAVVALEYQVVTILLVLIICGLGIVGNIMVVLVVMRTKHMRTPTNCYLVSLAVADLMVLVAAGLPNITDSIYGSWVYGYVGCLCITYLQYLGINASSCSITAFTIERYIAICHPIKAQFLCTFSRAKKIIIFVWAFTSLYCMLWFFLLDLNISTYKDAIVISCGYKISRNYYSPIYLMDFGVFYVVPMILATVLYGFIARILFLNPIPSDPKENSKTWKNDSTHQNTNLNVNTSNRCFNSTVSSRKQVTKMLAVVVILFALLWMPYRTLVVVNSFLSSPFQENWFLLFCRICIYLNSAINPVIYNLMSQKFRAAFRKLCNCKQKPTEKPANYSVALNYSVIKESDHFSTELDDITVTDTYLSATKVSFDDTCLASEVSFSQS
Chain of Progesterone receptor (Homo sapiens) (P06401 whole entry, looked up): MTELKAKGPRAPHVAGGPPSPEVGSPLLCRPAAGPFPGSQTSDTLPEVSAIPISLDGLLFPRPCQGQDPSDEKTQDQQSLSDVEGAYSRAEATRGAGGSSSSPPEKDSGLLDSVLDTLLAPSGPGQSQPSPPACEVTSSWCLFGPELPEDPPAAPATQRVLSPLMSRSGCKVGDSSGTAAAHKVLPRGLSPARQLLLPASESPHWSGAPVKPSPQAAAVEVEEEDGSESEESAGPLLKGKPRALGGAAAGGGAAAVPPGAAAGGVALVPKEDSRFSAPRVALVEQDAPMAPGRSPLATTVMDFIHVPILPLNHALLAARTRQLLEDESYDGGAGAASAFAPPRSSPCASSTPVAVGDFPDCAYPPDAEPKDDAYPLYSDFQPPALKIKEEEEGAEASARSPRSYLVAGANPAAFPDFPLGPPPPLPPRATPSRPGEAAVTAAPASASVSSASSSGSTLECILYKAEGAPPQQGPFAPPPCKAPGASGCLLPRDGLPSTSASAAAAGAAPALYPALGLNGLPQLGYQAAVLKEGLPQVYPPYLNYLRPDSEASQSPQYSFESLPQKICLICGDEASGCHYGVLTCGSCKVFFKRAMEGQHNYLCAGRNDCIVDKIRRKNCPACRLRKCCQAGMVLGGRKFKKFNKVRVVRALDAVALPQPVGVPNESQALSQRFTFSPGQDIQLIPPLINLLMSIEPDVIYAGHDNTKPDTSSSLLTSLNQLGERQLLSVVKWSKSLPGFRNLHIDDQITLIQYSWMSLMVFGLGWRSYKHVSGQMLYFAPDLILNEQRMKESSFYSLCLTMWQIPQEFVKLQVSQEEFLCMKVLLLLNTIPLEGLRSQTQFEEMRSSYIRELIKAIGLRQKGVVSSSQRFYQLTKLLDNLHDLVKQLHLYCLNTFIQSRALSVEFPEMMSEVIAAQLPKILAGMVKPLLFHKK
Chain of Nuclear receptor subfamily 1 group I member 2 (Rattus norvegicus) (Q9R1A7 whole entry, looked up): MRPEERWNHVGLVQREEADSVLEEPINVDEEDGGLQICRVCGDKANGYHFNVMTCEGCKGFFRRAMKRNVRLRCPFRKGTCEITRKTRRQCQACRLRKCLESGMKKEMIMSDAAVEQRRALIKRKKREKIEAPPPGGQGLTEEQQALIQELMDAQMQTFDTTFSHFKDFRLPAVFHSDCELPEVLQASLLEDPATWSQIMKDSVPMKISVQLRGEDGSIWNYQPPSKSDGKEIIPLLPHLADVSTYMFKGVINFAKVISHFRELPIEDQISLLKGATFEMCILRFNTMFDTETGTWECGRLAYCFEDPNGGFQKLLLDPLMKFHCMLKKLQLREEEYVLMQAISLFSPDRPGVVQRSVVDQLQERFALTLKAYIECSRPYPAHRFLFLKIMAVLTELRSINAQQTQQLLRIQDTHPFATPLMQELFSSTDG
Chain of Thyrotropin receptor (Homo sapiens) (P16473 whole entry, looked up): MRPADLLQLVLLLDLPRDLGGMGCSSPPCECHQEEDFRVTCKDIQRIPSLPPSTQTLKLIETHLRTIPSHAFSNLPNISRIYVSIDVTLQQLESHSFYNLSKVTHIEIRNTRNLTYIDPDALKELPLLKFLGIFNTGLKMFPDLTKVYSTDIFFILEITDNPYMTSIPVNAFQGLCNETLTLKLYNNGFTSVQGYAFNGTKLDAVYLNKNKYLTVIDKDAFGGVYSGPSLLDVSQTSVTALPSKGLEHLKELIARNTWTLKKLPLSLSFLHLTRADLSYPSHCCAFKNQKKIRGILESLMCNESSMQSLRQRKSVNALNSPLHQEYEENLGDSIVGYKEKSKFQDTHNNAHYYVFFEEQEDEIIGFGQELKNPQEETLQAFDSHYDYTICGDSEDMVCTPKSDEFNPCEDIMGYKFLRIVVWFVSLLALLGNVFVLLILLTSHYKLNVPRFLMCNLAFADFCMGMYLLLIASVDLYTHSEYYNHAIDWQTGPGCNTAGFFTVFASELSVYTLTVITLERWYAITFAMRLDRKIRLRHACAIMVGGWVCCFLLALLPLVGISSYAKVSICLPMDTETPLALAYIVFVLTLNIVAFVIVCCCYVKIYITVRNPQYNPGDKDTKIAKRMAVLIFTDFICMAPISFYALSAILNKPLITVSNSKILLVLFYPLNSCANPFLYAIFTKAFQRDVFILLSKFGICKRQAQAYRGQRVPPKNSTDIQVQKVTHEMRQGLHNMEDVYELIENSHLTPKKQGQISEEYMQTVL

Consider `NS(=O)(=O)c1cc(C2(O)NC(=O)c3ccccc32)ccc1Cl` (centres undefined), for which the Potency result in experiment [1], in [3], in experiment [4], in experiment [5], in experiment [11] and in experiment [13] was “inactive” throughout. Besides, the outcome in experiment [2], in [6], in experiment [7], in experiment [8], in experiment [9] and in experiment [10] was inactive. In addition, the compound was called inactive in [12], in [14] and in experiment [15]. For the same compound, the max activation in experiment [16] is -0.257%.

Regarding `CSc1ccc(C=O)cc1`, the Potency result in [1], in [3], in experiment [17], in experiment [5], in [11] and in experiment [13] was “inactive” each time. In addition, the Potency result in experiment [18] is “inactive”. The result in experiment [2], in [6], in [7], in experiment [8], in experiment [12] and in experiment [14] was inactive. Moreover, the compound was classed as inactive in experiment [15].

As to `CCC(C)(C)C1CCC(OC)CC1` (centres undefined), the Potency result in [1], in experiment [3], in experiment [17], in [11] and in experiment [13] was “inactive” each time. Moreover, the outcome in experiment [2], in experiment [6], in [7], in [8], in experiment [9] and in experiment [10] was inactive. For the same compound, the call in [12] and in [14] was inactive. Besides, the Potency in experiment [18] was 30.6 µM (active).

Turning to `CC1=CCC2C(C1)C2(C)C` (centres undefined), the Potency entry in experiment [1], in experiment [3], in experiment [17], in experiment [11] and in experiment [13] was “inactive” each time. Also, the outcome in experiment [2], in experiment [6], in experiment [7], in [8], in experiment [9] and in experiment [10] was inactive. Besides, the compound was classed as inactive in [12], in experiment [14] and in experiment [15]. Besides, in experiment [18], the Potency is 48.6 µM (active).

`CCC(C(=O)NC(N)=O)c1ccccc1` (centres undefined): the Potency result in experiment [1], in experiment [3], in experiment [4], in [5], in [11] and in experiment [13] was “inactive” throughout. Further, the Potency result in experiment [18] and in [19] was “inactive” throughout. For the same compound, the outcome in experiment [2], in [6], in [7], in [8], in experiment [9] and in experiment [10] was inactive. Also, the result in [12], in experiment [14] and in experiment [15] was inactive. Further, in experiment [16], the max activation is -2.91%.

In the case of `CCn1cc(C(=O)O)c(=O)c2cc(F)c(N3CCN(C)CC3)cc21`, in experiment [1], the activity change, negative = inhibition is 0.775% [at 19 µM]. The activity change, negative = cytotoxicity is 0.853% [at 19 µM] in experiment [2]; 0.0653% [at 18.9 µM] in experiment [4]; -1.41% [at 19 µM] in [5]; -2.92% [at 15.8 µM] in [7]; 4.23% [at 19 µM] in [11]; 6.37% [at 19 µM] in experiment [13]. Further, the activity change, negative = cytotoxicity in experiment [15] is 0.0199% [at 19 µM]. Further, the activation in experiment [3] was -0.0581% [at 19 µM]; in [8], 0.23% [at 15.8 µM]; in experiment [10], 0.129% [at 11.8 µM]; in [18], -5.92% [at 19 µM]. Further, in experiment [6], the viability change, negative = cytotoxic is 3.51% [at 15.8 µM]. Further, the activity, negative = inhibition in [9] was 2.2% [at 10.5 µM]. Further, in [12], the caspase activation was -0.273% [at 19 µM]. Further, the caspase-3/7 activation in [14] is 0.47% [at 19 µM]. The max activation in [16] was -0.517%.

In the case of `CC/C=C\C#N`, the Potency result in [1], in experiment [3], in experiment [17], in [5], in experiment [11] and in experiment [13] was “inactive” in each case. In addition, the Potency result in experiment [18] was “inactive”. Further, the outcome in experiment [2], in [7], in experiment [8], in experiment [9], in experiment [10] and in experiment [12] was inactive. In addition, the outcome in experiment [14] and in [15] was inactive.

These data come from PubChem BioAssay (Tox21).
